Our source for the Potency values is PubChem BioAssay (Tox21).

Molecules are shown by their SMILES. Where “and” joins values, the source holds several entries; their conditions need not be identical. Equal values may be shown once. Results filed as inconclusive are left out. A structure can be active in one record and inactive in another. Calls of active or inactive are those of the source. Unless noted, the call rests on the fitted dose curve.

Test [1] can be described thus: Nuclear factor erythroid 2-related factor 2/antioxidant responsive element (Nrf2/ARE) small molecule agonists: qHTS cell viability counter screen in human keratinocytes (AID 1919968; active means well fitted curve in the direction sought with a large enough effect in the repeat runs; an effect the other way counts as inactive or inconclusive; further: nearly all actives have a fitted effect of over 55% in size). The procedure, abridged: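 KeratinoSens cells (HaCaT keratinocytes stably carrying an ARE-luciferase reporter) were seeded at 1,500 cells/well and rested 5 h at 37 C/5% CO2. They were then exposed to compounds in DMSO for 23 h. Viability was read by CellTiter-Fluor fluorescence after 1 h.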
In general terms: In qHTS, concentration-response curves come from the screen itself.

Test [2] is described as follows: Nuclear factor erythroid 2-related factor 2/antioxidant responsive element (Nrf2/ARE) small molecule agonists: luciferase reporter gene qHTS assay in human keratinocytes (AID 1919969). Further: nearly all actives have a fitted effect of over 35% in size. A general note: Reporter assays use an easily measured gene product as a stand-in for the process of interest.
In test [3] the target is Gonadotropin-releasing hormone receptor (Homo sapiens) (UniProt P30968). Description: Human gonadotropin-releasing hormone receptor (GnRHR) small molecule agonists, calcium flux assay in GnRHR-HEK293 cells (AID 1920063). Further: nearly all actives have a fitted effect of over 35% in size. The procedure, abridged:
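HEK293 cells stably expressing human GnRHR were plated 18 h at 37 °C, loaded with calcium dye 1 h at 37 °C, then given compound in agonist mode; fluorescence (Ex/Em 480/540) read kinetically for 3 min at 1 s intervals.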
In general terms: Calcium assays in cells follow changes in intracellular calcium, usually with a dye or a luminescent sensor.

Test [4] addresses KiSS-1 receptor (Homo sapiens) (UniProt Q969F8). Description: Human kisspeptin (KISS1R) small molecule agonists, calcium flux assay in KISS1R-HEK293 cells (AID 1920064; active means well fitted curve in the direction sought with a large enough effect in the repeat runs; an effect the other way counts as inactive or inconclusive). In a few lines:
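HEK293 cells stably expressing human KISS1R were plated 18 h at 37 °C, loaded with calcium dye for 1 h at 37 °C, then given compound by pin tool. Fluorescence (Ex/Em 480/540) was read kinetically for 3 min.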

A short description of test [5]: G protein-coupled receptor (GPCR) small molecule agonists, calcium flux assay: HEK293 wild type cell line counter screen (AID 1920065). The procedure, abridged:
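Cells were plated and cultured 18 h at 37 C/5% CO2, then loaded with calcium dye for 1 h at 37 C. Compounds in DMSO were pin-transferred in agonist mode, and fluorescence (Ex/Em 480/540) was read kinetically for 3 min at 1 s intervals.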

Test [6] can be described thus: p53 small molecule agonists, cell-based qHTS assay with human liver microsomes (AID 1963577). The procedure, abridged:
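p53RE-bla cells, 4,000/well, compound added after 5 h, with human liver microsomes 0.5 mg/mL and NADPH 0.5 mg/mL final; 16 h at 37 C, then LiveBLAzer 2 h RT, fluorescence.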

Test [7] is described as follows: p53 small molecule agonists, cell-based qHTS assay with rat liver microsomes (AID 1963578). The procedure, abridged:
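p53RE-bla cells, 4,000/well, pre-incubated 5 h, then given compounds plus rat liver microsomes (0.5 mg/mL final) and NADPH (0.5 mg/mL final). Incubation 16 h at 37 C; beta-lactamase reporter read by LiveBLAzer fluorescence after 2 h at room temperature.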

A short description of test [8]: p53 small molecule agonists, cell-based qHTS assay with human liver microsomes: qHTS cell viability counter screen (AID 1963579). Further: nearly all actives have a fitted effect of over 45% in size. The procedure, abridged:
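p53RE-bla cells, 4,000/well, dosed 5 hours after plating, with human liver microsomes (0.5 mg/mL final) plus NADPH (0.5 mg/mL final), 16 hours at 37 C. Viability read as CellTiter-Glo luminescence after 30 min at room temperature.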

A short description of test [9]: p53 small molecule agonists, cell-based qHTS assay with rat liver microsomes: qHTS cell viability counter screen (AID 1963580). Further: nearly all actives have a fitted effect of over 45% in size. In a few lines: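 p53RE-bla HCT-116 cells (4,000/well) rested 5 h at 37 C, then given Tox21 compounds in DMSO with rat liver microsomes (0.5 mg/mL final) plus NADPH (0.5 mg/mL final) for 16 h at 37 C. Viability read by CellTiter-Glo luminescence after 30 min at room temperature.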

A short description of test [10]: p53 small molecule agonists, cell-based qHTS assay: qHTS cell viability counter screen (AID 1963581). Further: nearly all actives have a fitted effect of over 45% in size. The procedure, abridged: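 p53RE-bla HCT-116 cells were exposed to compounds for 16 h at 37 C; after the beta-lactamase FRET read in the same wells, CellTiter-Glo was added and luminescence (intracellular ATP) read after 30 min at room temperature.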
Test [11] can be described thus: p53 small molecule agonists, cell-based qHTS assay (AID 1963582; active means well fitted activation curve with a large enough effect in the signal ratio in the repeat runs, not every such curve was filed as active; the % refers to the signal ratio). In a few lines:
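p53RE-bla beta-lactamase reporter cells rested 5 h at 37 C/5% CO2, then received compounds in DMSO by pin transfer and were incubated 16 h at 37 C. LiveBLAzer B/G FRET substrate was loaded for 2 h at room temperature before fluorescence reading.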

Test [12] addresses 5-hydroxytryptamine receptor 2A (Homo sapiens) (UniProt P28223). Description: 5-hydroxytryptamine receptor 2A (HTR2A) small molecule antagonists, cell-based qHTS assay (AID 1963586). Further: nearly all actives have a fitted effect of over 45% in size. Further: potency means the concentration at half of the fitted maximal effect. The procedure, abridged: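 Antagonist-mode intracellular calcium assay: DOI (4 nM) added after 5 min compound pre-incubation at room temperature to dye-loaded HTR2A-CHO cells. Fluorescence followed for 3 min, sampled every second.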

For test [13] the target is unchanged. Description: 5-hydroxytryptamine receptor 2A (HTR2A) small molecule agonists, cell-based qHTS assay (AID 1963587). Further: nearly all actives have a fitted effect of over 30% in size. Further: potency means the concentration at half of the fitted maximal effect. The procedure, abridged: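 HTR2A-CHO cells, plated 18 h at 37 C/5% CO2, dye-loaded 1 h at 37 C; compounds in DMSO added by pin tool (agonist mode). Intracellular calcium flux read as kinetic fluorescence on FDSS over 2 min at 1 s intervals.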
For test [14], the target named is Muscarinic acetylcholine receptor M1 (Homo sapiens) (UniProt P11229). Description: Cholinergic receptor muscarinic 1 (CHRM1) small molecule antagonists, cell-based qHTS assay (AID 1963588). Further: nearly all actives have a fitted effect of over 40% in size. Further: potency means the concentration at half of the fitted maximal effect. In a few lines:
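CHRM1-CHO calcium-flux assay, antagonist mode. Cells were seeded 18 h, dye-loaded 1 h at 37 C and given compound for 5 min at RT, then acetylcholine was added at 50nM. FDSS fluorescence was read 3 min; 15 concentrations, three runs.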

Test [15] has the same target. Description: Cholinergic receptor muscarinic 1 (CHRM1) small molecule agonists, cell-based qHTS assay (AID 1963589). Further: nearly all actives have a fitted effect of over 35% in size. The procedure, abridged: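 CHO cells stably expressing human CHRM1, seeded 18 h at 37 C/5% CO2, dye-loaded 1 h at 37 C, then given compound in agonist mode; intracellular calcium fluorescence read kinetically at 1 s intervals. Fifteen concentrations, three independent runs.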

The nature of test [16]: cAMP Responsive Elements (CRE) small molecule agonists, cell-based qHTS assay (AID 1963590). In a few lines: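 CRE-bla HEK 293T cells in DMEM with 10% dialyzed FBS, NEAA, pyruvate and 25 mM HEPES were plated 18 h at 37 C/5% CO2, then exposed to compounds in DMSO for 3 h before LiveBLAzer B/G FRET substrate addition.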
A short description of test [17]: cAMP Responsive Elements (CRE) small molecule antagonists, cell-based qHTS assay (AID 1963591; active means well fitted inhibition curve with a large enough effect in the signal ratio in the repeat runs, not every such curve was filed as active; the % refers to the signal ratio). In a few lines: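 CRE-bla HEK293T cells were plated 18 h at 37 °C/5% CO2, pinned with compound in DMSO, then stimulated with NKH477 at 0.25 uM final for 3 h. LiveBLAzer B/G FRET substrate was added and plates incubated 2 h at room temperature.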
Test [18] concerns the target Beta-2 adrenergic receptor (Homo sapiens) (UniProt P07550). Description: Adrenergic beta2 receptor (ADRB2) small molecule antagonists, cell-based qHTS assay (AID 1963592). Further: series mostly up to about 92 µM; nearly all actives have a fitted effect of over 50% in size. The procedure, abridged: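 Cells (CHO, stable ADRB2 overexpression) incubated 18-20hr at 37C; compounds added from DMSO; agonist mix (1nM isoproterenol, 100uM IBMX, 25uM Ro-20-1724) added; 0.5hr RT; d2-cAMP and anti-cAMP-cryptate added; 1hr RT; 665/615 nm read.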

Test [19] deals with D(2) dopamine receptor (Homo sapiens) (UniProt P14416). Description: Dopamine D2 receptor (DRD2) small molecule agonists, cell-based qHTS assay (AID 1963594). Further: nearly all actives have a fitted effect of over 35% in size. In a few lines:
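HEK293 cells stably expressing DRD2 were cultured 24 h at 37 C, then given Ro20-1724 (0.1 mM final) and compounds for 10 min at room temperature. NKH477 (200nM) was then added for 30 min. cAMP was read by HTRF.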

For test [20] the target is unchanged. Description: Dopamine D2 receptor (DRD2) small molecule antagonists, cell-based qHTS assay (AID 1963595; active means well fitted inhibition curve with a large enough effect in the signal ratio in the repeat runs, with a control signal flat; the % refers to the signal ratio). The procedure, abridged: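 HEK293 cells stably expressing DRD2, preincubated with 0.1 mM Ro20-1724 and compounds 10 min, were stimulated with 200 nM NKH477 plus 12 nM quinpirole for 30 min at room temperature; cAMP measured by HTRF (665/620 nm).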

Chain of Gonadotropin-releasing hormone receptor (Homo sapiens) (P30968 whole entry, looked up): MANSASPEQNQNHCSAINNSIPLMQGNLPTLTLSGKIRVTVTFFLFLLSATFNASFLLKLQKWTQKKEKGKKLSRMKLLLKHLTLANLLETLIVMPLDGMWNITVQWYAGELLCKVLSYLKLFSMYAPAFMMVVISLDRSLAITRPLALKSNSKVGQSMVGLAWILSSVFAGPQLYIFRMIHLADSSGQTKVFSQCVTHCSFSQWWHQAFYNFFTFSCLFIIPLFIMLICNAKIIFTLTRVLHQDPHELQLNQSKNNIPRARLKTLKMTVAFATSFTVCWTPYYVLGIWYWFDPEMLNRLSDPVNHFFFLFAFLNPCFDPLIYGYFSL
Chain of KiSS-1 receptor (Homo sapiens) (Q969F8 whole entry, looked up): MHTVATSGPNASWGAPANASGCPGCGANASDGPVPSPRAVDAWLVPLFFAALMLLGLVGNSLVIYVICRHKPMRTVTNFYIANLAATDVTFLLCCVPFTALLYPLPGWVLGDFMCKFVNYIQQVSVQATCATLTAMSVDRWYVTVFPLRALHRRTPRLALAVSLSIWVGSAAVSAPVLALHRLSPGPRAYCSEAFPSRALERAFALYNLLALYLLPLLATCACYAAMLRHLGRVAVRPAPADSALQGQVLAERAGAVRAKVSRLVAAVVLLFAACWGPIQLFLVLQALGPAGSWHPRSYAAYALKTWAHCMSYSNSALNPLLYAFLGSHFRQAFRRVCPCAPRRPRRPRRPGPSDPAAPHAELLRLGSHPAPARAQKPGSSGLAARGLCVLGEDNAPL
Chain of D(2) dopamine receptor (Homo sapiens) (P14416 whole entry, looked up): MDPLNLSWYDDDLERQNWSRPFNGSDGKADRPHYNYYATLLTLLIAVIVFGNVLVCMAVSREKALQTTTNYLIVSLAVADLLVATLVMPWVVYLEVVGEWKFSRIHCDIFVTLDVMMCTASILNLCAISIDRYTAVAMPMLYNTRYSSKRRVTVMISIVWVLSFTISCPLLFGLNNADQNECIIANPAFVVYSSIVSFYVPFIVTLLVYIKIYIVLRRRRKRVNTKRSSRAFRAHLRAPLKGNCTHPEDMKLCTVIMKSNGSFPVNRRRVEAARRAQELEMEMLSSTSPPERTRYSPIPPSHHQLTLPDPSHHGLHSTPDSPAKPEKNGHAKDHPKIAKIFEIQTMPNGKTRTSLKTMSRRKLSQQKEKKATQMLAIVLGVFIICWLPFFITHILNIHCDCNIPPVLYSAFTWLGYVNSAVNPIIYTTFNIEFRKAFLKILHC
Chain of Muscarinic acetylcholine receptor M1 (Homo sapiens) (P11229 whole entry, looked up): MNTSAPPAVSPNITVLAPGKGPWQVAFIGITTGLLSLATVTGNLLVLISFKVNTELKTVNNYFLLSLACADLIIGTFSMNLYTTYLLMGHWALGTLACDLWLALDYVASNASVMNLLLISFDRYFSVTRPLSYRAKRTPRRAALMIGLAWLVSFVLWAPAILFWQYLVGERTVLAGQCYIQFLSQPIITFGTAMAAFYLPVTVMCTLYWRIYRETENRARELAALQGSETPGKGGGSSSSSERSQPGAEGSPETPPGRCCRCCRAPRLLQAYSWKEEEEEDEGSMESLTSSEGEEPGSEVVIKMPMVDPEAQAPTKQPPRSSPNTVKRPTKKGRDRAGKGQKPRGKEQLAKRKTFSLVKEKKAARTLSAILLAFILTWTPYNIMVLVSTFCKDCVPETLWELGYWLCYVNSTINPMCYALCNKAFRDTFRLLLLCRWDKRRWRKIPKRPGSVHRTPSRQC
Chain of 5-hydroxytryptamine receptor 2A (Homo sapiens) (P28223 whole entry, looked up): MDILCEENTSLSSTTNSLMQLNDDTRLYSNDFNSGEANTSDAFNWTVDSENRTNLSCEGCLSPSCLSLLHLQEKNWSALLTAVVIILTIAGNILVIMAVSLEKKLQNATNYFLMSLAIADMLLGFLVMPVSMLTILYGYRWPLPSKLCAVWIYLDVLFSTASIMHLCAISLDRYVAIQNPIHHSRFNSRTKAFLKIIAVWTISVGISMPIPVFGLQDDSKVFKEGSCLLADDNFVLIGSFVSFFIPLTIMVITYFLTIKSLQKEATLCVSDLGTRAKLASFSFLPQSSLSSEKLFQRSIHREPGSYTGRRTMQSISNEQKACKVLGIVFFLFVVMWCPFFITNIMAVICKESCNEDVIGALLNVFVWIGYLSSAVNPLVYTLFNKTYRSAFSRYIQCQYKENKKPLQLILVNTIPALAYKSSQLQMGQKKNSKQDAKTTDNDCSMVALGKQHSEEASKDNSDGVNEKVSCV
Chain of Beta-2 adrenergic receptor (Homo sapiens) (P07550 whole entry, looked up): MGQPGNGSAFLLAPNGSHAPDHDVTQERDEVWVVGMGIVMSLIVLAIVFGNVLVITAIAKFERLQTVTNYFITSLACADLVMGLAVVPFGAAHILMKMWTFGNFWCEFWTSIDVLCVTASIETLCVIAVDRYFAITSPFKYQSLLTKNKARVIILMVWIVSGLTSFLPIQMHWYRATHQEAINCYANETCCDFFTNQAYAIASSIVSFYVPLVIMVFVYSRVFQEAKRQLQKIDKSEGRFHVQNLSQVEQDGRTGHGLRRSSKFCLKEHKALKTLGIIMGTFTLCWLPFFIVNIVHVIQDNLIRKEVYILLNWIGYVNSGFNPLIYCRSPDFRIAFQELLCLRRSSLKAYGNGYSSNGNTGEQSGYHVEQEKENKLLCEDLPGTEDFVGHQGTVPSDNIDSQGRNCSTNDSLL

With `NC(N)=S`, the Potency result in test [1], in test [2], in test [3], in test [4], in test [5] and in [6] was “inactive” each time. The Potency entry in test [7], in test [8], in [9], in test [10], in [11] and in test [14] was “inactive” in each case. Further, the Potency entry in [15], in test [16], in [17], in [18], in test [19] and in test [20] was “inactive” in each case. In addition, the Potency entry in test [12] is “inactive and 37.5 µM (active)”; in [13] it was “inactive and 54.9 µM (active)”.

On to `CC(=O)N[C@@H](CS)C(=O)O`, for which the Potency result in [1], in [2], in test [3], in [4], in test [5] and in test [6] was “inactive” throughout. Also, the Potency entry in test [7], in [8], in test [9], in [10], in test [11] and in test [12] was “inactive” each time. The Potency result in [13], in test [14], in test [15], in [16], in [17] and in [18] was “inactive” throughout. For the same compound, the Potency result in test [19] and in test [20] was “inactive” in each case.

As to `Nc1ccc(S(=O)(=O)Nc2cnc3ccccc3n2)cc1`, the Potency entry in [1], in [2], in test [3], in test [4], in [5] and in [6] was “inactive” each time. Further, the Potency entry in [7], in test [8], in test [9], in [10], in [11] and in [12] was “inactive” in each case. Besides, the Potency entry in [13], in test [14], in test [15], in [16], in test [17] and in test [18] was “inactive” throughout. Moreover, the Potency entry in [19] and in [20] was “inactive” throughout.

`O=C=NCCCCCCN=C=O`: the Potency entry in [1], in test [2], in [3], in [4], in test [5] and in test [6] was “inactive” in each case. For the same compound, the Potency result in test [7], in [8], in [9], in [10], in [11] and in [12] was “inactive” each time. The Potency entry in test [13], in test [15], in test [16], in test [17], in test [18] and in test [19] was “inactive” each time. For the same compound, the Potency entry in test [14] is “inactive and 27 µM (active)”.

Take `CC(C)(C)[C@@H](O)[C@@H](Cc1ccc(Cl)cc1)n1cncn1`: the Potency entry in test [1], in test [2], in [3], in [4], in [5] and in [6] was “inactive” throughout. In addition, the Potency entry in [7], in test [8], in test [9], in [10], in test [11] and in test [12] was “inactive” throughout. In addition, the Potency entry in [13], in [14], in test [15], in [16], in test [17] and in test [18] was “inactive” throughout. Also, the Potency result in test [19] and in [20] was “inactive” each time.

Regarding `Cc1ccc2ncccc2c1`, the Potency entry in test [1], in test [2], in test [3], in [4], in test [5] and in test [6] was “inactive” each time. Moreover, the Potency result in [7], in test [8], in test [9], in test [10], in test [11] and in test [12] was “inactive” each time. Also, the Potency result in [13], in test [14], in [15], in [16], in test [17] and in [18] was “inactive” throughout. The Potency result in test [19] and in [20] was “inactive” in each case.

In the case of `CCCCCCCCCCCCCCCC(=O)O`, the Potency entry in [1], in test [2], in test [3], in test [4], in test [5] and in test [6] was “inactive” each time. Besides, the Potency entry in test [7], in test [8], in test [9], in test [10], in [11] and in [12] was “inactive” each time. Besides, the Potency entry in test [13], in test [14], in [15], in test [16], in test [17] and in test [18] was “inactive” throughout. The Potency result in [19] and in test [20] was “inactive” each time.

Turning to `OCCCc1ccccc1`, the Potency entry in test [1], in test [2], in test [3], in test [4], in test [5] and in [6] was “inactive” throughout. In addition, the Potency result in test [7], in test [8], in [9], in test [10], in [11] and in test [12] was “inactive” each time. Besides, the Potency entry in test [13], in test [14], in test [15], in test [16], in [17] and in test [18] was “inactive” throughout. Besides, the Potency entry in [19] and in [20] was “inactive” in each case.
